# sPLA2-III inh: human group III sPLA2 inhibitors, primary screen, biochemical, QFRET, BODIPY PC-A2 liposome substrate; Group 3 secretory phospholipase A2 (Homo sapiens), Q9NZ20; actives 0.56% (n = 370,000); inhibition, % at 12.2 µM; QFRET BODIPY PC-A2 liposome hydrolysis, fluorescence;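 active = inhibition above mean plus 3 SD of compounds lying within the high and low control bounds, cut at about 19% in these data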;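 also: 0% = median of test compound wells and 100% = no enzyme DMSO wells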
# PLC-gamma1 inh: PLC-gamma1 enzyme inhibitors, primary screen, biochemical, fluorescence, purified enzyme; fluorogenic substrate; actives 0.84% (n = 370,000); inhibition, % at 12.2 µM; 1-phosphatidylinositol 4,5-bisphosphate phosphodiesterase gamma-1 (Homo sapiens), P19174; in the data active = inhibition above about 9.5%
# ADAM10 inh: human ADAM10 inhibitors, primary screen, biochemical, QFRET, HTS | Disintegrin and metalloproteinase domain-containing protein 10 (Homo sapiens), O14672 | recombinant ADAM10, EDANS/DABCYL FRET peptide cleavage, 3 h | inhibition, % at 7 µM | actives 0.62% (n = 370,000);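 active = inhibition above a per-campaign cutoff equal to the mean of compounds falling between control-based bounds plus 3 SD, cut at about 20% in these data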;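 also: 0% = DMSO wells while the 100% control is not disclosed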
# Target sequence (O14672 214-748 limits assumed): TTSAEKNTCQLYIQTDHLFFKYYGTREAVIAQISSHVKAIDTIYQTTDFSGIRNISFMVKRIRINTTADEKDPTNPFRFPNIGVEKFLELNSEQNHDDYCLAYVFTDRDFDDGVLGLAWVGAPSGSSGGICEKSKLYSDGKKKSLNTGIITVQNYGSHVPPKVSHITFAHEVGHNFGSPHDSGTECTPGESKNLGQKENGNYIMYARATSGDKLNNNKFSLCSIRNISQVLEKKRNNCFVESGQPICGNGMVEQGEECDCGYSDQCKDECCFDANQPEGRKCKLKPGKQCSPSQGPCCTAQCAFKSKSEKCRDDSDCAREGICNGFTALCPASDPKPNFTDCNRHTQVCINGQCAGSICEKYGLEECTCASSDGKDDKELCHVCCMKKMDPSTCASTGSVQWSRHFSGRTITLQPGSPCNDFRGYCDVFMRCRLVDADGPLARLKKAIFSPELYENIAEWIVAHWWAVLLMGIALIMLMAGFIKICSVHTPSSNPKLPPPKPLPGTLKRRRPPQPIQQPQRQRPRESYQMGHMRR
# PLCb3 inh: human PLC-beta3 inhibitors, primary screen, biochemical, fluorescence; 1-phosphatidylinositol 4,5-bisphosphate phosphodiesterase beta-3 (Homo sapiens), Q01970; Purified PLC-beta3, fluorogenic substrate; inhibition, % at 12.2 µM; actives 0.18% (n = 370,000); AID 720704, 2013; in the data active = inhibition above about 11%;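 also: 0% = median of compound wells on plate and 100% = full blocker control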
# ADAM17 inh: ADAM17 inhibitors, primary screen, biochemical, QFRET | AID 720648, 2013 | actives 0.83% (n = 370,000) | recombinant ADAM17, EDANS/DABCYL FRET peptide cleavage | inhibition, % at 6.95 µM;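 active = inhibition above the mean of compounds lying between control limits plus 3 SD, set per campaign, cut at about 8.5% in these data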;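 also: 0% = DMSO-only wells as the low control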
# proKLK7 act: proKLK7 zymogen activators, primary screen, biochemical, fluorescence intensity. Kallikrein-7 (Homo sapiens), P49862. purified proKLK7, EDANS-DABCYL substrate fluorescence; 100% is mature enzyme control, 0% vehicle. activation, % at 7 µM. actives 0.9% (n = 370,000). AID 652039, 2013;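 active = activation above the mean of all tested compounds plus 3 SD, computed per campaign excluding outliers beyond control limits, cut at about 13% in these data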
# The depositor's hits bear a star; i = inactive; . = no result given. Sampled rows, rich in hits. Any-hit rate of the full collection: about 3.4%.
SMILES,sPLA2-III inh,PLC-gamma1 inh,ADAM10 inh,PLCb3 inh,ADAM17 inh,proKLK7 act
CC1=C2NC(N)=[N+](Cc3ccccc3)CC2n2c(=O)n(-c3ccccc3)c(=O)n2C1 (stereo not given),1,-4,-10,1,-4,0
C/C(C/C(C)=C1/SC(=S)NC1=O)=C1\SC(=S)NC1=O,-7,73*,0,-3,1,0
O=C(c1nc(-c2ccccc2)n(-c2ccccc2)n1)N1CCN(S(=O)(=O)c2ccccc2)CC1,-2,11*,-9,3,1,1
Cc1ccc(N=C2SC(C(=O)Nc3ccc(OC(F)(F)F)cc3)C(N)=C2C(=O)Nc2c(C)cc(C)cc2C)cc1 (stereo not given),-29,-5,27*,-6,14*,-1
COc1ccc(C(=O)Oc2ccc(C(=S)N3CCOCC3)cc2)cc1,10,13*,7,8,7,0
Cc1coc2c1c(C)cc1oc(=O)c(CC(=O)N[C@@H](CC(C)C)C(=O)O)c(C)c12,-6,-448,i,i,-264,11
COc1cc(CN(C2CCCCC2C)S(=O)(=O)c2ccc(S(=O)(=O)NC3CC3)cc2)cc(OC)c1OC (stereo not given),-28,2,11,1,3,0
O=C(CNC(=S)N(CCCN1CCOCC1)Cc1cccs1)NCCCN1CCOCC1,0,-2,4,6,-1,0
CCCCCCSc1cccc(-c2nc3ccc(Cl)cn3c2NCCCC)c1,6,1,-5,-1,-5,1
COC(=O)C(=O)/C=C(\O)c1ccc(C)cc1,27*,-2,-4,-3,-4,-1
C=CC[n+]1c(-c2ccc(Cl)cc2Cl)csc1Nc1ccc(NC(C)=O)cc1,-7,2,27*,2,8,0
COc1ccc(/C=N/NC(=S)N[C@H]2CC3CCC2C3)cc1 (stereo not given in full),6,6,6,-3,2,0
O=c1[nH][nH]c2c1[C@@H](c1ccc(F)cc1)O[C@H](CCc1ccccc1)C2,-53,3,19,4,8,0
CCN1CCN(C(CNS(=O)(=O)c2ccc(Cl)cc2)c2cccnc2)CC1 (stereo not given),-6,12*,4,-6,-4,0
COC(=O)C1CN(Cc2cn(Cc3ccc(F)cc3)nn2)CCS(=O)(=O)N1Cc1ccc(F)cc1 (stereo not given),3,9,11,6,5,0
Cc1c(-c2nc3ccccc3[nH]2)cnn1C,3,-1,3,-2,0,0
O=c1oc2c(CN3CCCCC3)c(O)ccc2cc1-c1nc2ccccc2[nH]1,-3,-260,-241,-365,-74,5
COc1ccc(N=C2S/C(=C\c3ccc(OCC(=O)O)cc3)C(=O)N2CCc2c[nH]c3ccccc23)cc1,-52,6,19,-7,9.2*,0
CCOC(=O)CSc1ccc(S(=O)(=O)N(C)C2CCCCC2)cc1[N+](=O)[O-],-45,3,24*,7,6,0
CCCCN1CC(=O)N2[C@H](C[C@@]3(n4ccc5ccccc54)c4ccccc4N(S(=O)(=O)c4ccccc4)[C@@H]23)C1=O,-7,-2,4,-3,4,-1
c1ccc(Cn2ccc3ccc(-c4ccc5ccn(Cc6ccc(-c7ccccc7)cc6)c5c4)cc32)cc1,-1,-32,-14,-43,-10,-1
N=c1c(C(=O)NCC2CCCO2)cc2c(=O)n3ccccc3nc2n1Cc1ccc(F)cc1 (stereo not given),6,-138,i,-212,-296,7
COCCn1c(SCC(=O)Nc2ccccc2)nc2c1c(=O)[nH]c(=O)n2C,4,9.8*,-2,2,3,-1
NS(=O)(=O)c1ccc(N=Nc2ccc(O)c3ncccc23)cc1,46*,1,13,-6,2,0
O=C(NCCCn1ccnc1)c1cc2ccccc2oc1=O,1,-2,-54,-9,-13,-1
SMILES,sPLA2-III inh,PLC-gamma1 inh,ADAM10 inh,PLCb3 inh,ADAM17 inh,proKLK7 act
C[C@H]1[C@@H](OC(=O)NCc2cccnc2)CC[C@@]23CCCN2C(=O)CCC[C@@H]13,5,-1,-3,-1,-6,.
O=C(CCC(=O)N1CCN(C2c3ccccc3-c3ccccc32)CC1)Nc1nnc(C(F)(F)F)s1,1,3,2,3,0,0
COC(=O)[C@H]1C[C@@]2(c3ccccc3)c3ccccc3N[C@H]2N1,-1,-3,3,-1,0,0
CCOC(=O)CN1CCCc2nc(C)c(C)cc21,0,-268,i,-349,-189,29*
CCN(C(=O)COC(=O)C1=COCCO1)c1ccccc1,-3,3,-1,-3,-1,0
Cc1cc(C(=O)N[C@H](c2ccccc2)[C@@]2(C)C[C@@H]2[C@@H](C)C(=O)Nc2ccc3ccccc3c2)n(C)n1,-11,4,28*,6,13*,0
CC(C)(C)OC(=O)N(CCc1ccccc1)Cc1cccc(OCc2cccc(NC(=O)c3ccccc3)c2)c1,-5,9.9*,7,6,8,0
Cc1ccc(-c2c(NC(=O)c3ccc(F)cc3)nc3ncccn23)cc1,2,-279,-301,-357,-89,9
CN(C)c1ccc(-c2n[nH]c(=S)n2-c2ccccc2)cc1,13,-14,-73,-20,-22,-3
O=C(O)Cc1sc(N/N=C\c2ccccc2)nc1-c1ccccc1,23*,-55,4,-61,0,0
C=CCNCc1ccc(OC)cc1OC,16,0,-13,-2,-3,0
Oc1ccc(C[C@H]2CNC(=S)N2CC2CCCN2C[C@H](Cc2ccc(O)cc2)N2C[C@H](Cc3ccc(O)cc3)N(CC3CCCCC3)C2=S)cc1 (stereo not given in full),-15,0,22*,0,7,-1
O=C(c1ccccc1)N1CC[C@H]2[C@H](CCCN2Cc2cc(F)cc(F)c2)C1,-5,9,3,1,3,0
COc1ccc2c(c1)OC[C@H]1[C@H]2N2C(=O)c3ccc(F)cc3NC(=O)[C@@]2(C)[C@H]1c1ccccc1,38*,-3,19,-8,9.1*,-2
Cc1c(C(=O)OCC2CCCO2)[nH]c2c1C(=O)CC(c1ccc(N(C)C)cc1)C2 (stereo not given),16,0,21*,-2,4,0
Fc1cccc(/C=N/Nc2ccc3ccccc3n2)c1,20*,-1,-4,-3,-4,0
COc1cc(C(O)c2nc(-c3cccc(F)c3)cs2)ccc1F (stereo not given),-11,-1,1,-4,1,0
Cc1ccc2c(c1)-n1c(nc3cc(F)ccc3c1=O)C(Cc1ccccc1)NC2=O (stereo not given),-4,-1,-2,1,-3,0

# Source: PubChem BioAssay
